Screening data: PubChem BioAssay, National Center for Advancing Translational Sciences (NCATS)
Pf growth 96h – inhibits malaria parasite growth, 96 h. P. falciparum luciferase reporter growth, 96 h. Potency, µM (titrated, usually from 28.7 µM), without a hit: at the top dose activity change, negative = inhibition, hits mostly inhibitors. 320,000 tested, 6.9% active. AID 504834; also: % is scaled to controls: 0 for no effect and ±100 for the full control effect
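Two-generation exposure (96 h) targets delayed-death phenotype. Reporter parasites carrying integrated firefly luciferase, in red cells at 2% hematocrit and 0.05% parasitemia final, kept at 37 C, 5% CO2; luminescence loss indicates inhibition.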
Sm TGR inh – inhibitors of Schistosoma mansoni thioredoxin glutathione reductase; Q962Y6; purified TGR, DTNB reduction, TNB absorbance 405 nm; Potency, µM (highest dose often 114 µM), inactives show top-dose activity change, negative = inhibition, usual class: inhibitors; 360,000 tested, 3% active; AID 485364; also: % is scaled to controls: 0 for no effect and ±100 for the full control effect; nearly all actives have a fitted effect of over 60% in size
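Kinetic colorimetric format: TGR-catalysed, NADPH-driven DTNB reduction monitored via TNB absorbance. Enzyme dispensed at 20 nM; compound exposure 15 min at room temperature before reaction start.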
SARS PLP yeast – SARS-CoV PLP inhibition in yeast | S. cerevisiae expressing SARS-CoV PLpro, growth rescue | 330,000 tested, 0.19% active | AID 485353 | Potency, µM (doses to about 32.9 µM), for inactives: at the highest dose activity, positive = growth rescue, usual class: activators; calls by dose curve; also: 0% is about no effect; nearly all actives have a fitted effect of over 55% in size
Pf growth 48h – P. falciparum growth inhibition at 48 hours (one generation); P. falciparum luciferase growth in erythrocytes, 48 h; Potency, µM (top dose mostly 28.7 µM), without a hit: at the highest dose activity change, negative = inhibition, usual class: inhibitors; 310,000 tested, 5.9% active; also: % is scaled to controls: 0 for no effect and ±100 for the full control effect
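Parasite viability was followed by luminescence of a genomically integrated firefly luciferase. Cultures held 0.1% parasitemia at 2% hematocrit (final), incubated under 5% CO2 at 37 C.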
AmpC no deterg – blocks E. coli AmpC beta-lactamase in detergent-free assay; P00811; AmpC nitrocefin hydrolysis, absorbance 480 nm, 0.0001% Triton; Potency, µM (doses to about 57.1 µM), without a hit: at the top dose activity change, negative = inhibition, usual class: inhibitors; 330,000 tested, 0.52% active; AID 485341;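 also: plate controls were no compound for no effect and no enzyme for full effect; nearly all actives have a fitted effect of over 20% in size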
Target sequence (P00811 whole entry, looked up): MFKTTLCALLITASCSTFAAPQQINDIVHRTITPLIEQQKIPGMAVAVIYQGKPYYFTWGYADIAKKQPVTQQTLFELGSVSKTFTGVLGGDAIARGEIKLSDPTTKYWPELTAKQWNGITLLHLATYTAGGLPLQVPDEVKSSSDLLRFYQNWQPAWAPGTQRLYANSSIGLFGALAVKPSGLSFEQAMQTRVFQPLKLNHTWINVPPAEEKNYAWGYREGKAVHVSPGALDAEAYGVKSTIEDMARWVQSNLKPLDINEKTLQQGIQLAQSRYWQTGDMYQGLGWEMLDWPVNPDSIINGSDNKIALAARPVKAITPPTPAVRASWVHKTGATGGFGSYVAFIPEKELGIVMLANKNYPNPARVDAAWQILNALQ
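AmpC (5.3 nM in the dispensed reagent) in 20 mM phosphate pH 7.0 with 0.01% (detergent screen) or 0.0001% Triton X-100 was preincubated with compounds for 15 min at room temperature. Nitrocefin was then added from an 800 uM solution, and hydrolysis was followed at 480 nm.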
AmpC detergent – inhibitors of E. coli AmpC beta-lactamase with detergent | AmpC hydrolysis of nitrocefin, absorbance 480 nm, 0.01% Triton | P00811 | AID 485294 | 370,000 tested, 0.041% active | Potency, µM (series often up to 114 µM), for the others: at the top dose activity change, negative = inhibition, most hits filed as inhibitors;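 also: 0% = no-compound wells and -100% = no-enzyme wells; nearly all actives have a fitted effect of over 25% in size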
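20 mM phosphate pH 7.0 + 0.01% (detergent screen) or 0.0001% Triton X-100; 5.3 nM AmpC reagent; cpd preinc 15 min RT; nitrocefin (800 uM stock) to start; A480 q20 s × 4 min; Activity was normalised to no-enzyme and no-compound control wells.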
Starred values were filed as active, the others as inactive; ? = inconclusive; . = no result shown; [ ] = dose if it differs, or a comment. Sampled rows, rich in hits. Any-hit rate of the full collection: about 12%. Unless noted, calls follow the shape of the dose curve; as a rule, active = well fitted curve in the direction sought with a large enough effect; inconclusive = small, poorly fitted or top-dose-only effect, or another doubt; inactive = no such curve, though single readings can be large; an effect the other way counts as inactive or inconclusive. Potency is read from the fitted curve at half-maximal effect.

SMILES	Pf growth 96h	Sm TGR inh	SARS PLP yeast	Pf growth 48h	AmpC no deterg	AmpC detergent
Cc1ccc(S(=O)(=O)c2nnn3c2nc(NC(C)C)c2sccc23)cc1	.	-2.3%	.	.	.	19.7%
CCOc1ccc(N2C(=O)Nc3ccc(Br)cc3C2(O)C(=O)NCCCN(C)C)cc1 (centres undefined)	?	3.9%	0.0%	2.5%	-18.6%	11.0%
O=C1C=C(NC2CCCCC2)CCC1	13.1µM*	-6.9%	-2.2%	13.1µM*	-19.6%	-3.8%
Cc1nn(-c2ccc(F)cc2)c2nc(N)c(C#N)c(-c3ccc(O)c(O)c3)c12	10.4µM*	-12.6%	-0.9%	10.4µM*	14.1µM*	1.9%
CCCCC(=O)Nc1nn(CCC)c2nc3ccccc3cc12	?	-0.7%	-0.3%	11.7µM*	-1.2%	13.4%
CCC(=O)N1CCc2cc(Br)cc(S(=O)(=O)NCc3ccco3)c21	?	35.5µM*	-4.9%	?	-20.2%	2.7%
CCOc1cc(N2CCOCC2)c(OCC)cc1NC(=O)Cc1ccc(OC)c(OC)c1	180.5%	-1.2%	0.3%	9.28µM*	120.4%	-8.1%
Cc1ccc(NC(=O)C(C)NC(=O)OCc2ccccc2)cc1C (centres undefined)	-7.5%	12.3%	0.4%	0.6%	1.4%	2.2%
Cc1ccc(CSCC(=O)N2CCN(c3ccccc3)CC2)cc1	4.15µM*	7.1%	-4.1%	-7.4%	30.5%	4.6%
CCOC(=O)c1c(S(=O)(=O)N2CCC(C(=O)Nc3cccc(C#N)c3)CC2)c(C)n(C)c1C	.	3.7%	.	.	.	-7.9%
CCOc1ccccc1NC(=O)c1sc2ncn(CC(=O)N3CCOCC3)c(=O)c2c1C	6.1%	-16.4%	8.8%	7.6%	84.6%	-5.5%
CCOc1cccc(OCCCCn2ccnc2)c1	-9.1%	-1.5%	3.9%	11.7µM*	-10.9%	-8.4%
Cc1ccc(S(=O)(=O)N2CCC(C(=O)N3CCC3)CC2)cc1	?	1.1%	-6.5%	20.9%	3.9%	-4.8%
O=C(Nc1nccs1)c1cc(-c2ccncc2)nc2ccccc12	?	0.7%	-1.3%	?	-20.4%	-8.8%
O=S(=O)(c1ccc(Cl)cc1)N1CCN(Cc2ccc(O)c3ncccc23)CC1	?	?	-4.1%	1.85µM*	-58.9%	-5.2%
CCOC(=O)C1Oc2ccccc2C(c2ccc(OC)cc2)=C1C(=O)OC (centres undefined)	.	.	5.6%	.	59.0%	.
CCN(CC)CCCNC(=O)c1cn(CC)c2ccc(S(=O)(=O)N(C)C3CCCCC3)cc2c1=O	21.1%	-18.4%	-4.4%	?	105.3%	-3.4%
Cc1ccc(C(=O)Oc2oc(-c3ccco3)nc2C=Nc2ccccc2)cc1	86.9%	2.51µM*	10.3%	145.5%	-16.7%	3.6%
CSc1ccccc1NC(=O)c1ccc(N2CCCC2=O)cc1	216.2%	-23.2%	-9.0%	173.1%	-9.3%	-1.3%
COc1ccc(OC)c(C(=O)c2ccc(C(=O)c3cc(OC)ccc3OC)cc2)c1	.	-3.9%	-5.6%	2.8%	-17.5%	-12.1%
Cc1ccc(NC(=O)COc2ccc3oc4c(c3c2)CCCC4)c(C)c1	.	1.9%	.	.	.	17.7%
COc1ccccc1C(CNC(=O)c1cc(C)nc2ccccc12)N(C)C (centres undefined)	21.8%	-5.0%	-0.6%	9.2%	-14.5%	-4.8%
O=C(N=Nc1c(O)[nH]c2ccccc12)c1cccc(S(=O)(=O)N2CCCCC2)c1	3.29µM*	5.4%	-10.6%	9.28µM*	-1.6%	0.2%
Cc1ccc(C(O)(CNCc2ccccc2)c2ccccc2)cc1 (centres undefined)	?	12.1%	-2.0%	?	-0.7%	-1.0%
CCc1ccc(CNc2ccc(O)cc2)cc1	56.4%	22.4µM*	?	11.7µM*	-34.2%	0.2%
